The structures appear in SMILES notation. About 95 (0.2%) of roughly 62,000 compounds were called active.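 The calls were made as follows: active = inhibition above 20% in each of the two mixture wells holding the compound; inactive = inhibition of 20% or less in either well.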 This excerpt belongs to a sample that is enriched for actives.

Sequence of Cathepsin G (Homo sapiens) (P08311 21-244 limits assumed): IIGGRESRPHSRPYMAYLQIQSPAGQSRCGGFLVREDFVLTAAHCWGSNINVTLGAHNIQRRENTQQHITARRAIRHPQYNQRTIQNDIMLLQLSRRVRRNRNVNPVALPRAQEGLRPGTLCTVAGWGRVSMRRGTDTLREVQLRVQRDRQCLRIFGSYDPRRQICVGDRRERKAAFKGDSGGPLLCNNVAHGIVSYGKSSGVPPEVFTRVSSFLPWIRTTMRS

This assay concerns the target Cathepsin G (Homo sapiens) (UniProt P08311). Briefly: blockers of neutrophil cathepsin G protease – biochemical, pooled compound mixtures, AMC fluorescence, primary screen (AID 581).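 Also: 0% = enzyme control without mixture and 100% = blank lacking enzyme.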 To be noted: purified enzyme, AMC-tetrapeptide fluorescence, active compounds read high, screened at 5 µM (by protocol).
As for `COc1ncnc2c1N=C1CC(C)(C)CC(N)=C1S2`, the inhibition (as a rule, the change of the read-out against control, counted positive when it falls) was -6.43% (inactive).

As for `Cc1cc(NC(=O)CN2CCC(O)(c3cccc(F)c3)CC2)no1`, the inhibition is 5.96% (inactive).

On to `O=C1N=C(N2CCOCC2)CS1`, for which the inhibition was -2.67% (inactive).

Consider `O=C(O)CN1C(=O)CC(Cc2ccccc2)C1=O` (stereo unspecified), for which the inhibition is -0.115% (inactive).

On to `CC(=O)CCS(=O)(=O)c1ccc(C)c(C)c1`, for which the inhibition is -14.8% (inactive).

With `CC1(C)CC(=O)c2cc(OCC(=O)NCC3CCCO3)ccc2O1` (stereo unspecified), the inhibition was 4.79% (inactive).

Regarding `N#CC1=C(N)Oc2n[nH]c(CSc3ccccc3)c2C12C(=O)Nc1ccccc12` (stereo unspecified), the inhibition is 13.8% (inactive).

Regarding `CNC(=O)n1ccc(C(=O)N2CCCCC2)n1`, the inhibition is 11% (inactive).

As for `O=C(c1ccco1)N1CCN(C(=O)C2CC(c3ccc(F)cc3)=NO2)CC1` (stereo unspecified), the inhibition is 2.3% (inactive).

`CCOc1ccc(CC(=O)Nc2ccc(S(=O)(=O)Nc3cc(C)on3)cc2)cc1OCC`: the inhibition is 6.78% (inactive).

As for `Cc1noc(C)c1C(=O)Nc1ccccn1`, the inhibition was -18.6% (inactive).

As for `Cc1cccc(NC(=O)CSc2nnc(CCCCCNC(=O)OC(C)(C)C)o2)c1C`, the inhibition was 6.06% (inactive).

On to `Cc1occc1C(=O)Nc1nnc(-c2ccncc2)s1`, for which the inhibition was 39.2% (inactive).

For the compound `O=C(c1cnn2ccccc12)N1CCc2ccccc21`, the inhibition is 10.9% (inactive).

Regarding `CC(C)(C)n1nnnc1C(c1ccc2ncccc2c1)N1CCSCC1` (stereo unspecified), the inhibition was -7% (inactive).

On to `COCC(=O)Nc1nnc(COc2ccccc2)s1`, for which the inhibition was -21.9% (inactive).

Take `COc1ccc(OC)c(NC(=O)CN2CCN(C(=O)c3ccco3)CC2)c1`: the inhibition is 9.79% (inactive).

In the case of `CCS(=O)(=O)NCCc1ccc(OC)c(OC)c1`, the inhibition is 13.1% (inactive).

As to `CCC(C)Sc1nc(C)nc2c1c(=O)n(C)c(=O)n2C` (stereo unspecified), the inhibition was 8.64% (inactive).

As to `CC1CN(C2CCCCC2)c2nc3c(c(=O)n(C)c(=O)n3C)n2C1` (stereo unspecified), the inhibition was -2.58% (inactive).

On to `CC1C=CCC2C(=O)N(c3cccc(C(=O)N4CCCCCC4)c3)C(=O)C12` (stereo unspecified), for which the inhibition was 9.22% (inactive).

For the compound `Cc1cccc(-n2c(Cc3cc(=O)[nH]c(=O)[nH]3)nnc2SC(C)C)c1`, the inhibition is 10.3% (inactive).

In the case of `CCOC(=O)c1c(NC(=O)CSc2nnc(Cc3csc(N)n3)n2C)sc(C)c1C`, the inhibition is -4.19% (inactive).

Take `O=C(CC1CCCCC1)Nc1c2c(nn1-c1ccc(F)cc1)CS(=O)(=O)C2`: the inhibition is -0.2% (inactive).

For the compound `Nc1c(C(=O)NCc2ccccc2)nnn1Cc1cccc(Cl)c1`, the inhibition was -2.37% (inactive).

For `COCCOC(=O)C1=C(C)Nc2nc(C)nn2C1c1ccccc1` (stereo unspecified), the inhibition is -6.8% (inactive).

Consider `CN(C)c1cc(N)c2ccccc2n1` (tested in a mixture with another compound), for which the inhibition is 2.17% (inactive).

As for `COc1ccc(N(Cc2cc3cc(OC)ccc3[nH]c2=O)S(C)(=O)=O)cc1`, the inhibition is -3.1% (inactive).

For `CN(C)c1ccc(CNC23CN4CN(CN(C4)C2)C3)cc1`, the inhibition was -0.235% (inactive).

`Cc1cccc(NC(=O)C2CCN(S(=O)(=O)c3cccc4cccnc34)CC2)c1`: the inhibition is 10.6% (inactive).

On to `CCCCn1nc(C(=O)N2CCc3ccccc32)c2ccccc2c1=O`, for which the inhibition was -0.085% (inactive).

For `O=C(CCCn1c(=O)oc2ccccc21)Nc1cccnc1`, the inhibition is -1.41% (inactive).

For `O=C(Cn1c(-c2ccc(Cl)cc2)noc1=O)N1CCN(c2ccccc2F)CC1`, the inhibition is 7.96% (inactive).

Regarding `CC1(N2CCOCC2)CC2(O)C(=[N+]1[O-])CCc1nonc12` (stereo unspecified), the inhibition was 11.9% (inactive).

`CCCc1nc2ccccc2c(=O)n1/N=C/c1ccc(O)c(O)c1`: the inhibition is 2.2% (inactive).

With `O=C(CCN1C(=O)COc2ccccc21)NCCCN1CCN(c2ccc(F)cc2)CC1`, the inhibition was -3.54% (inactive).

As for `O=C(c1ccco1)N1CCN=C1SCc1cccc(Cl)c1`, the inhibition was -1.57% (inactive).

Take `COCCCNC(=O)CCc1nc2cccnc2n1Cc1ccc(OC)cc1`: the inhibition is 11.7% (inactive).

As to `COc1ccc(CCN=C2SCC(=O)N2C)cc1OC`, the inhibition was 11.6% (inactive).

For `CCC1SC2=NCCN2C1(O)c1ccc(Cl)cc1` (stereo unspecified), the inhibition was 1.99% (inactive).

Take `COc1ccc(C)cc1S(=O)(=O)NC1CCCCC1`: the inhibition is 3.27% (inactive).

With `Cc1cccc(NC(=O)COc2ccc(Br)cc2C)n1`, the inhibition is 2.75% (inactive).

Take `COc1ccc(C(=O)Cn2nnc(-c3ccc(N4CCOCC4)cc3)n2)cc1OC`: the inhibition is 2.19% (inactive).

`CCc1nc2oc3ccccc3c(=O)c2c(=O)n1Cc1ccc(OC)cc1`: the inhibition was -20.5% (inactive).

With `O=C(NC1CCCCC1)c1ccc2c(=O)n(CC3CCCO3)c(=O)[nH]c2c1` (stereo unspecified), the inhibition was -1.31% (inactive).

As for `C[C@H](NC(=O)NCCc1ccccc1)C(=O)O`, the inhibition is 2.02% (inactive).

Source of the values: PubChem BioAssay AID581 (PCMD, 2007).
